Only some compounds are listed: those with a hit (about 8.7% of all), similar ones and a draw of the others.
G9a block = blocks human histone lysine methyltransferase G9a; G9a H3K9 monomethylation, AlphaScreen, 2 h; Q96KQ7; Potency, µM (series often up to 102 µM), without a hit: at the top dose activity, negative = inhibition, usual class: inhibitors; 350,000 tested, 8.8% active; AID 504332; note: % is set by controls: 0 for no effect and ±100 for the full control effect; nearly all actives have a fitted effect of over 75% in size
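G9a (20 nM) was preincubated 15 min with compound, then reacted 2 h at room temperature with 500 nM biotin-H3K9 peptide and 20 µM SAM. Monomethyl-H3K9 detected by AlphaScreen using anti-H3K9me1 antibody.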
BAZ2B inh = inhibitors of human BAZ2B bromodomain | Q9UIF8 | AlphaScreen BAZ2B-H3K14Ac peptide displacement | Potency, µM (highest dose often 114 µM), for inactives: at the highest dose activity change, negative = inhibition, actives largely listed as inhibitors | 360,000 tested, 4.4% active | AID 504333; note: % is set by controls: 0 for no effect and ±100 for the full control effect; nearly all actives have a fitted effect of over 60% in size
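Inhibition is scored as reduced AlphaScreen emission. The BAZ2B/b-H3(5-23)K14Ac complex (50 nM each) in PBS pH 7.4, 0.01% Tween-20 meets compound (up to 110 uM) for 30 min at RT before bead addition.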
JMJD2A Tudor = blocks the human JMJD2A Tudor domain. O75164. AlphaScreen JMJD2A-Tudor / H3K4me3 peptide binding. Potency, µM (titrated, usually from 114 µM), for inactives: at the top dose activity change, negative = inhibition, hits mostly inhibitors. 390,000 tested, 4.4% active; note: % is set by controls: 0 for no effect and ±100 for the full control effect; nearly all actives have a fitted effect of over 50% in size
Sfp inh = blocks B. subtilis Sfp PPTase activity; Biochemical Sfp PPTase activity, qHTS; Potency, µM, without a hit: largest response in the series, negative = inhibition, usual class: inhibitors; 310,000 tested, 3.5% active;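 note: the enzyme is Sfp with the accession as filed and its product quenches rhodamine fluorescence; 0% = enzyme reaction without inhibitor and -100% = no enzyme wells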
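After 15 min at room temperature with compound, 15 nM Sfp received 5 uM rhodamine-CoA plus 12.5 uM BHQ-2-ybbR (50 mM Hepes pH 7.6, 10 mM MgCl2). Rate came from the fluorescence difference over 30 min, ex 525/em 598 nm.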
HP1b binding inh = inhibitors of HP1-beta chromodomain binding to methylated histone tails | P83916 | AlphaScreen HP1-beta / biotin-H3K9me3 peptide binding | Potency, µM (top dose mostly 114 µM), for inactives: at the highest dose activity change, negative = inhibition, actives largely listed as inhibitors | 390,000 tested, 0.56% active | AID 540317; note: nearly all actives have a fitted effect of over 70% in size
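HP1-beta protein (50 nM final) preincubated 30 min at room temperature with biotinylated H3(1-18)K9me3 peptide (50 nM) in PBS pH 7.4, 0.01% Tween-20, then compound added for 30 min. AlphaScreen streptavidin donor/nickel chelate acceptor beads (10 ug/mL final), 30 min dark, luminescence read.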
12-LOX inh = inhibitors of human 12S-lipoxygenase ALOX12; Potency, µM (highest dose often 108 µM), for inactives: at the highest dose activity change, negative = inhibition, usual class: inhibitors; purified 12hLO, xylenol orange hydroperoxide absorbance; AID 1671190; 580,000 tested, 1.1% active; note: % is set by controls: 0 for no effect and ±100 for the full control effect
Target sequence (P18054 whole entry, looked up): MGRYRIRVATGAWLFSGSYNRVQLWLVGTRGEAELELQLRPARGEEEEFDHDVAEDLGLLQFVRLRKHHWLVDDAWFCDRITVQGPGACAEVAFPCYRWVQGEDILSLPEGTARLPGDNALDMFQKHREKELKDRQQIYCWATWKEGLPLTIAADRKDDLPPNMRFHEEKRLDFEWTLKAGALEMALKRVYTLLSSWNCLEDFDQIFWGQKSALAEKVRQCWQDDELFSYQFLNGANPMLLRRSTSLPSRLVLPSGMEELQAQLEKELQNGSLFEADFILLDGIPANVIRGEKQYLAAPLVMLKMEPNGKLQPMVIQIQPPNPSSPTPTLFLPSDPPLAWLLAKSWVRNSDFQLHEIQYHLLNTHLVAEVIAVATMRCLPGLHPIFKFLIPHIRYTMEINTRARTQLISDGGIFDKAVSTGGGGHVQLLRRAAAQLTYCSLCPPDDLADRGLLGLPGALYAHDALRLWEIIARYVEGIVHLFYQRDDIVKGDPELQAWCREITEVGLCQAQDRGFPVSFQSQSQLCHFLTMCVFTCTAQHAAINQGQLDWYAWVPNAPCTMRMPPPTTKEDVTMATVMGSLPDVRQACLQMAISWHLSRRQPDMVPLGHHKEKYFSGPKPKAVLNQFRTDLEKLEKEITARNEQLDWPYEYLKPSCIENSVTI
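Purified human 12hLO at 150 nM in 25 mM Hepes, 0.01% Triton X-100, pH 7.0, preincubated 15 min at room temperature with compound. Reaction started with 40 uM arachidonic acid, 30 min at room temperature. Hydroperoxide measured by Fe-xylenol orange, 573/405 nm absorbance ratio.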
* hit, by the source's call; ! = a repeat was not active; [ ] = remark or other dose. Calls come from the whole dose curve; as a rule, active = well fitted curve in the direction sought with a large enough effect; inconclusive = small, poorly fitted or top-dose-only effect, or another doubt; inactive = no such curve, though single readings can be large; an effect the other way counts as inactive or inconclusive. Potency is the fitted concentration of half-maximal effect.

For Cn1c(=O)n(C)c2cc(N3CCOCC3)c(NS(=O)(=O)c3ccc(Br)cc3)cc21 the results were G9a block inconclusive, BAZ2B inh 50µM*, JMJD2A Tudor -16%, HP1b binding inh 25% and 12-LOX inh -19%.
For CC(C)C(=O)NCCc1noc(Cc2ccccc2)n1 the results were 12-LOX inh 42%.
Screening CN1CCc2nc3sc(C(=O)c4ccc(F)cc4)c(N)c3cc2C1 returned G9a block inconclusive, BAZ2B inh -36%, JMJD2A Tudor inconclusive, HP1b binding inh 7% and 12-LOX inh inconclusive.
COc1ccc(CNC(=O)NCCc2c[nH]c3ccccc23)cc1 was read as G9a block 6%, BAZ2B inh inconclusive, JMJD2A Tudor -15%, Sfp inh -27%, HP1b binding inh 26% and 12-LOX inh 0%.
CCNc1c(NC(=O)NCc2ccc(F)cc2)c(=O)oc2ccccc12 was read as 12-LOX inh -25%.
`Nc1cccc(-c2c[nH]c3ncc(-c4cccnc4)cc23)c1` gave JMJD2A Tudor 18µM* and HP1b binding inh 3%.
For Cc1cccc(C)c1NC(=O)CCc1c[nH]c2ccccc12 the results were 12-LOX inh -45%.
`CCCc1c(C(=O)NNc2ccc(C)cc2)cnn1-c1ccccc1` gave G9a block 4.5µM*, BAZ2B inh inconclusive, JMJD2A Tudor inconclusive, Sfp inh 11%, HP1b binding inh -9% and 12-LOX inh inconclusive.
`COc1cc(C2/C(=C(\O)c3cc(C)ccc3C)C(=O)C(=O)N2CCN(C)C)ccc1O` (centres undefined) gave G9a block 50µM*, BAZ2B inh -8%, JMJD2A Tudor -12%, Sfp inh -9%, HP1b binding inh 13% and 12-LOX inh 0%.
Screening COc1cc(/C=N/Nc2ccc(C(=O)O)cc2)cc(OC)c1OC returned G9a block 50µM*, BAZ2B inh -4%, JMJD2A Tudor -7%, Sfp inh 14%, HP1b binding inh 45% and 12-LOX inh -22%.
Screening CCOc1ccc(NC(=O)CN2CCN(CC(=O)Nc3cc(OC)cc(OC)c3)CC2)cc1 returned G9a block inconclusive, BAZ2B inh 1%, JMJD2A Tudor -14%, Sfp inh 6%, HP1b binding inh 25% and 12-LOX inh 0%.
For CCN(CC)c1ccc(/C=C2\CCC(/C=C(\C#N)C(=O)Nc3ccccc3F)=C2N2CCOCC2)cc1 the results were G9a block inconclusive, BAZ2B inh inconclusive, JMJD2A Tudor inconclusive, Sfp inh 7%, HP1b binding inh inconclusive and 12-LOX inh -8%.
Brc1ccc2ncnc(NCc3ccco3)c2c1 was read as G9a block -34%, BAZ2B inh -39%, JMJD2A Tudor -3%, Sfp inh 13%, HP1b binding inh 21% and 12-LOX inh -19%.
COCCn1c(C)cc(C2=NNC(=NC3CC3)SC2)c1C was read as G9a block 40µM*, BAZ2B inh inconclusive, JMJD2A Tudor -26%, Sfp inh 50µM*, HP1b binding inh 7% and 12-LOX inh -11%.
`CCOc1ccc(OCC)c(NC(=O)C2C3C=CC(O3)C2C(=O)NCc2ccco2)c1` (centres undefined) gave G9a block 50µM*, BAZ2B inh inconclusive, JMJD2A Tudor inconclusive, Sfp inh -2%, HP1b binding inh -14% and 12-LOX inh -2%.
COc1ccc(N2Cc3cccc(C(=O)O)c3C2=O)cc1 was read as G9a block 32µM*, BAZ2B inh 20µM*, JMJD2A Tudor 45µM*!, Sfp inh 6% and HP1b binding inh inconclusive.
For CCCCCCCCCCCCCCCCn1cc[n+](Cc2ccccc2)c1C the results were Sfp inh 13µM*.
Screening COc1ccc(C(=O)NC(=S)Nc2ccc3c(c2)Cc2ccccc2-3)cc1 returned G9a block inconclusive, BAZ2B inh 3%, JMJD2A Tudor -34%, Sfp inh 45µM*, HP1b binding inh -5% and 12-LOX inh inconclusive.
Screening Cc1cc(C)cc(NC(=O)C2C3C=CC4(O3)C2C(=O)N(CCCN2CCCCC2)C4C(=O)NC2CCCCC2)c1 (centres undefined) returned G9a block inconclusive, BAZ2B inh 0%, JMJD2A Tudor -17%, Sfp inh 10%, HP1b binding inh 17% and 12-LOX inh 15%.
For COc1ccc(-c2cc(C(F)(F)F)nc(S(=O)(=O)CCC(=O)Nc3ccccc3F)n2)cc1 the results were 12-LOX inh 114%.
Screening c1ccc2c(NC34CC5CC(CC(C5)C3)C4)nc(N3CCCCC3)nc2c1 returned 12-LOX inh 21%.
`O=S(=O)(N/N=C/c1ccc(Cl)cc1)c1ccc(Cc2ncc(C(F)(F)F)cc2Cl)s1` gave G9a block 28µM*, BAZ2B inh -33%, JMJD2A Tudor inconclusive, Sfp inh 17%, HP1b binding inh -24% and 12-LOX inh 13%.
Screening CC1CN(C(=O)COC(=O)c2ccc(C#N)cc2)CC(C)O1 (centres undefined) returned G9a block 50µM*, BAZ2B inh -25%, JMJD2A Tudor -2%, Sfp inh 14%, HP1b binding inh 39% and 12-LOX inh 12%.
O=C(Nc1ccc2c(c1)OCO2)c1cccc2c1C(=O)N(Cc1cccnc1)C2 was read as G9a block -6%[12.7 µM], BAZ2B inh 50µM*, JMJD2A Tudor inconclusive, Sfp inh -1%, HP1b binding inh 7% and 12-LOX inh -25%.
COc1ccc(CC(=O)OCCCC(=O)c2ccc(F)cc2)cc1 was read as 12-LOX inh -9%.
`CCCC/C(O)=C1\C(=O)CCCC1=NCCc1c(C)[nH]c2ccc(OC)cc12` gave G9a block 71µM*, BAZ2B inh inconclusive, JMJD2A Tudor inconclusive, Sfp inh 14%, HP1b binding inh -24% and 12-LOX inh 6%.
`Cc1c(CC(=O)O)c(=O)oc2cc(OCc3nn[nH]n3)ccc12` gave G9a block inconclusive, BAZ2B inh -7%, JMJD2A Tudor -28%, Sfp inh -2%, HP1b binding inh 6% and 12-LOX inh inconclusive.
Screening O=C(Cn1c(-c2ccccn2)nc2ccccc21)N/N=C/c1ccccn1 returned G9a block -32%, JMJD2A Tudor -14%, Sfp inh inconclusive, HP1b binding inh 31% and 12-LOX inh -2%.
For Cc1ccc(N2CC(C(=O)Nc3nnc(SCCN4CCOCC4)s3)CC2=O)cc1C (centres undefined) the results were G9a block -35%[12.7 µM], BAZ2B inh -13%, JMJD2A Tudor -13%, Sfp inh -6%, HP1b binding inh 29% and 12-LOX inh inconclusive.
For Cc1cccc(C)c1Nc1c(-c2ccsc2)nc2ccccn12 the results were G9a block 14µM*, BAZ2B inh inconclusive, JMJD2A Tudor 45µM*, HP1b binding inh inconclusive and 12-LOX inh inconclusive.
O=C(CCCn1ccnc1)N1CCn2nc(C(O)Cc3ccccc3)cc2C1 (centres undefined) was read as 12-LOX inh 36%.

Screens from PubChem.
